# Reference: the supplement of paper PMC8728848
# This excerpt belongs to a sample that is enriched for the strongest signals.
# What was measured:
# Experiment in all cases: glycan array binding signal (z-score within array); higher = stronger binding
# Conditions in all cases: glycan notation: IUPAC condensed, linker removed
# [1] = target: Fuc(a1-2)Gal(b1-3)GalNAc
# Method in brief: (§1)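 The Consortium for Functional Glycomics database supplied 3228 glycan arrays, of which those lacking an available protein sequence were dropped. The binding signal, a within-array Z-score, was averaged across arrays of the same protein sequence and across linkers. Negative scores can be read as non-binding.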
# [2] = target: Fuc(a1-2)Gal(b1-3)GalNAc(a1-3)[Fuc(a1-2)]Gal(b1-4)GlcNAc
# Method in brief: as §1
# [3] = target: Fuc(a1-2)Gal(b1-3)GlcNAc
# Method in brief: as §1
# [4] = target: Fuc(a1-2)Gal(b1-3)GlcNAc(b1-2)Man(a1-3)[Fuc(a1-2)Gal(b1-3)GlcNAc(b1-2)Man(a1-6)]Man(b1-4)GlcNAc(b1-4)GlcNAc
# Method in brief: as §1
# [5] = target: Fuc(a1-2)Gal(b1-3)GlcNAc(b1-3)Gal(b1-4)Glc
# Method in brief: as §1
# [6] = target: Fuc(a1-2)Gal(b1-4)Glc6S
# Method in brief: as §1
# [7] = target: Fuc(a1-2)Gal(b1-4)GlcNAc(b1-3)Gal(b1-4)GlcNAc(b1-2)Man(a1-3)[Fuc(a1-2)Gal(b1-4)GlcNAc(b1-3)Gal(b1-4)GlcNAc(b1-2)Man(a1-6)]Man(b1-4)GlcNAc(b1-4)GlcNAc
# Method in brief: as §1
# [8] = target: Fuc(a1-2)[Gal(a1-3)]Gal(b1-3)GlcNAc
# Method in brief: as §1
# [9] = target: Fuc(a1-2)[Gal(a1-3)]Gal(b1-3)GlcNAc(b1-2)Man(a1-3)[Fuc(a1-2)[Gal(a1-3)]Gal(b1-3)GlcNAc(b1-2)Man(a1-6)]Man(b1-4)GlcNAc(b1-4)GlcNAc
# Method in brief: as §1
# [10] = target: Fuc(a1-2)[Gal(a1-3)]Gal(b1-4)GlcNAc
# Method in brief: as §1
# [11] = target: Fuc(a1-2)[Gal(a1-3)]Gal(b1-4)[Fuc(a1-3)]Glc
# Method in brief: as §1
# [12] = target: Fuc(a1-2)[GalNAc(a1-3)]Gal
# Method in brief: as §1
# [13] = target: Fuc(a1-2)[GalNAc(a1-3)]Gal(b1-3)GalNAc(b1-3)Gal(a1-4)Gal(b1-4)Glc
# Method in brief: as §1
# [14] = target: Fuc(a1-2)[GalNAc(a1-3)]Gal(b1-3)GlcNAc(b1-2)Man(a1-3)[Fuc(a1-2)[GalNAc(a1-3)]Gal(b1-3)GlcNAc(b1-2)Man(a1-6)]Man(b1-4)GlcNAc(b1-4)GlcNAc
# Method in brief: as §1
# [15] = target: Fuc(a1-2)[GalNAc(a1-3)]Gal(b1-4)Glc
# Method in brief: as §1
# [16] = target: Fuc(a1-3)[Gal(b1-4)]GlcNAc(b1-6)[Gal(b1-3)GlcNAc(b1-3)]Gal(b1-4)Glc
# Method in brief: as §1
# [17] = target: Fuc(a1-4)GlcNAc
# Method in brief: as §1
# [18] = target: Gal(a1-3)Gal(b1-4)GlcNAc(b1-2)Man(a1-3)[Gal(a1-3)Gal(b1-4)GlcNAc(b1-2)Man(a1-6)]Man(b1-4)GlcNAc(b1-4)GlcNAc
# Method in brief: as §1
# [19] = target: Gal(a1-4)Gal(b1-3)GlcNAc(b1-2)Man(a1-3)[Gal(a1-4)Gal(b1-3)GlcNAc(b1-2)Man(a1-6)]Man(b1-4)GlcNAc(b1-4)GlcNAc
# Method in brief: as §1
# [20] = target: Gal(a1-4)Gal(b1-4)GlcNAc(b1-3)Gal(b1-4)Glc
# Method in brief: as §1
# [21] = target: Gal(a1-4)GlcNAc
# Method in brief: as §1
# [22] = target: Gal(b1-3)GlcNAc(b1-2)Man
# Method in brief: as §1
# [23] = target: Gal(b1-3)GlcNAc(b1-2)[Gal(b1-3)GlcNAc(b1-6)]Man(a1-6)[Gal(b1-3)GlcNAc(b1-2)Man(a1-3)]Man(b1-4)GlcNAc(b1-4)GlcNAc
# Method in brief: as §1
# [24] = target: Gal(b1-3)GlcNAc(b1-3)Gal(b1-3)GlcNAc
# Method in brief: as §1
# [25] = target: Gal(b1-3)GlcNAc(b1-3)Gal(b1-4)[Fuc(a1-3)]GlcNAc
# Method in brief: as §1
# [26] = target: Gal(b1-3)GlcNAc(b1-6)Gal(b1-4)GlcNAc
# Method in brief: as §1
# [27] = target: Gal(b1-3)GlcNAc(b1-6)GalNAc
# Method in brief: as §1
# [28] = target: Gal(b1-4)GlcNAc
# Method in brief: as §1
# [29] = target: Gal(b1-4)GlcNAc(a1-6)Gal(b1-4)GlcNAc
# Method in brief: as §1
# [30] = target: Gal(b1-4)GlcNAc(b1-2)Man
# Method in brief: as §1
# [31] = target: Gal(b1-4)GlcNAc(b1-2)Man(a1-3)Man(b1-4)GlcNAc(b1-4)GlcNAc
# Method in brief: as §1
# [32] = target: Gal(b1-4)GlcNAc(b1-2)Man(a1-3)[GlcNAc(b1-2)Man(a1-6)]Man(b1-4)GlcNAc(b1-4)GlcNAc
# Method in brief: as §1
# [33] = target: Gal(b1-4)GlcNAc(b1-3)Gal(b1-4)Glc
# Method in brief: as §1
binder,measurement,setting,value
PX14379A-bvu-539-28-539 (Bacteroides vulgatus) (protein) EPYSEIIEEDYVPTEADEIALLATTYSQLRFVMDWYGLFDLQEESGDVIVTPTRPNGWDDGGTYKQMHKHTWDNQQGQPQSIWDYCYKGIANANKILKRADEGFFTEESKPKVVAEVKGVRALWYSILCDTHGNIPIQTSFSEEVPVQSTRKQVFDFIINELKEVMPNLPTEVNKSTYGRLTQWGAKCLMARMYLNAGVYTGTPMWNECLEQCNDIINSGLFSLETNYTDIFKTENSGCVETIFAIPYDEVYNEGDNNGPVFGAHMKFLSSNSRKVFNMQTTPWGGSAANPQFINSYDPDDMRLKYTWLQGDQYSPDGVLITTFPNKLPSIYKTDTDDGYRVGKYEIKVGAKSLLSNDFPYFRYTEVLLMKAECLLRLGQNETEAAHIVSQIRERAFRESAHPEKATVDAAWLKGDTHINYGTLDEKGQIDDAGNTEVVELGGLYDEWGWEFAAEARRRTDMIRFGTYQKKSWFNHTPTANDLNGNSILFPIHLDHLNTNPNLQQNPGYAGK,glycan array binding signal (z-score),[1],-0.448
same,glycan array binding signal (z-score),[2],-0.426
same,glycan array binding signal (z-score),[3],-0.263
same,glycan array binding signal (z-score),[4],8.31
same,glycan array binding signal (z-score),[5],-0.301
same,glycan array binding signal (z-score),[6],-0.232
same,glycan array binding signal (z-score),[7],2.29
same,glycan array binding signal (z-score),[8],-0.419
same,glycan array binding signal (z-score),[9],9.25
same,glycan array binding signal (z-score),[10],-0.199
same,glycan array binding signal (z-score),[11],-0.231
same,glycan array binding signal (z-score),[12],-0.215
same,glycan array binding signal (z-score),[13],-0.369
same,glycan array binding signal (z-score),[14],1.23
same,glycan array binding signal (z-score),[15],-0.321
same,glycan array binding signal (z-score),[16],-0.44
same,glycan array binding signal (z-score),[17],-0.18
same,glycan array binding signal (z-score),[18],3
same,glycan array binding signal (z-score),[19],0.016
same,glycan array binding signal (z-score),[20],-0.391
same,glycan array binding signal (z-score),[21],-0.226
same,glycan array binding signal (z-score),[22],0.056
same,glycan array binding signal (z-score),[23],5.87
same,glycan array binding signal (z-score),[24],0.03
same,glycan array binding signal (z-score),[25],-0.515
same,glycan array binding signal (z-score),[26],-0.27
same,glycan array binding signal (z-score),[27],-0.344
same,glycan array binding signal (z-score),[28],-0.29
same,glycan array binding signal (z-score),[29],-0.203
same,glycan array binding signal (z-score),[30],-0.28
same,glycan array binding signal (z-score),[31],0.346
same,glycan array binding signal (z-score),[32],3.64
same,glycan array binding signal (z-score),[33],-0.017
